The labels stand for the following.
T1: UNK ZnF1-3 (human, UniProt Q9C0B0 31-174)
T1 sequence: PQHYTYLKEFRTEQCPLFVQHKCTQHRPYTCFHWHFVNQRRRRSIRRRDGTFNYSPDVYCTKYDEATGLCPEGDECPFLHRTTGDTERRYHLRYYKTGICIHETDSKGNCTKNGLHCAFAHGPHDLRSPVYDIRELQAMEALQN

B1: chr2:202488911:202488912:-_ENSG00000155755_ENST00000286196|hu_mus|hu_hu_hu_mus_False|8_18 (ssRNA)
RNA: GGGAGUUCUACAGUCCGACGAUCAUUGAAACAUUUUUCAUAAUCUCCAGUAGCAUUUCAGCAUUAUGUAACAAAAGCUCAAUUGUAAAUACAUGUAUCUUAUAAAAAUACACUUAAAUUUAAAAACAAAAAUGGGAGGCGCCACAACAGAGGAUUGAGCAUCA
B2: chr2:202488911:202488912:-_ENSG00000155755_ENST00000286196|hu_mus|hu_hu_hu_mus_False|8_8 (ssRNA)
RNA: B1 RNA with U118A, U119A, U120C, A122C, A123G, A125G, C126U
B3: chr19:47150976:47150977:-_ENSG00000197380_ENST00000391916|hu_hu|motif|central (ssRNA)
RNA: GGGAGUUCUACAGUCCGACGAUCACUGGGGAGUCACCAUCGUCAUAAUAAAUACAGUAAUUUUAAAAAAGAAAAAAAAUACGGGAUUGGAACAGCUGAGGGUCAUCAGGCUUCCCCCAUUCCCUCUCACAGGGAGUGGGGGUCCAACAGAGGAUUGAGCAUCA
B4: chr2:202488911:202488912:-_ENSG00000155755_ENST00000286196|hu_mus|hu_hu_hu_mus_False|18_48 (ssRNA)
RNA: B1 RNA with U93C, G94A, A96G, A127G, A128G, A129G, A130G, U132G, G133C, G135C
B5: chr2:27806210:27806211:+_ENSMUSG00000026837_ENSMUST00000028280|mus_mus|FALSE|FALSE (ssRNA)
RNA: GGGAGUUCUACAGUCCGACGAUCUGUGGUUUCUCUGGCAGCUUCCACUGGCUUCUGAGUAGGGGCAGGCUCCUUUCCCGGGUCUUCAGGGUCUUCAUAAUAUGGAUACUCAUAGUAAUAGGUCUCACCCUCUCCUUCUGGGUACAACAGAGGAUUGAGCAUCA
B6: chr2:202488911:202488912:-_ENSG00000155755_ENST00000286196|hu_mus|hu_hu_hu_mus_False|1_18 (ssRNA)
RNA: GGGAGUUCUACAGUCCGACGAUCAUUGAAACAUUUUUCAUAAUCUCCAGUAGCAUUUCAGCAUUAUGUAACAAAAGCUCAAUUGUAAAUACAUGUAUCUUAUAAAAAUACACUUAAAUUUAAAAACGGGGAGCGCACAAAUACCAACAGAGGAUUGAGCAUCA
B7: chr1:229631779:229631780:-_ENSG00000069248_ENST00000261396|hu_hu|motif|central (ssRNA)
RNA: GGGAGUUCUACAGUCCGACGAUCUAAUUCCCAUUUACUGAUGUUUGAACUCGUCAGGCUAUAAAAGCUUGAUCUCUCUCGGUCCCAGAGAACACUUGAAAGUGUGAGAUCACUACUAGGAGAUAAAAUUCCAAAAAGAGAAGACAACAGAGGAUUGAGCAUCA
B8: chrX:140365796:140365797:-_ENSMUSG00000031285_ENSMUST00000033642|mus_mus|mus_mus_mus_hu_False|48_108 (ssRNA)
RNA: GGGAGUUCUACAGUCCGACGAUCCUUCUCAUUACUUAGUGCCUGCAAGGUUCUGGUUCGGUAGAAGCUACAGUGGGCGCUGUGAGUGGGACUUGGAAACCCAUUCAUCCGGGAGCCUCGCAUGUUCCUGGAUGUCUUAUCUCUCAACAGAGGAUUGAGCAUCA
B9: chr11:100882373:100882374:+_ENSMUSG00000019302_ENSMUST00000044721|mus_mus|mus_mus_mus_hu_True|28_28 (ssRNA)
RNA: GGGAGUUCUACAGUCCGACGAUCUUCCUGGUUUGUGUUGAUUUCCUUCAGUUCAUUUUCAAUCUUCUCAAAAUUGGCCUCUAAGUCAAUCAUGUCCCGGGGGAAGGGCACCUCUGGGUUUUCACCGGUGUCCAUAAUCGGAAUCAACAGAGGAUUGAGCAUCA
B10: chr1:88750987:88750988:+_ENSMUSG00000053333_ENSMUST00000065694|mus_mus|motif|central (ssRNA)
RNA: GGGAGUUCUACAGUCCGACGAUCUGAUAAGCCUCUUGUGUCCUGUGGUAUGGGGGUGUUCUCAUCUUUCAUAACUGGAGUACGGGAAUCUUCUUUUCCUCUGUCAGGAGUAGAGAUUGACAAUUUCUUAACACCAUCAACCAGCAACAGAGGAUUGAGCAUCA
B11: chr1:225611761:225611762:-_ENSG00000143815_ENST00000272163|hu_mus|hu_hu_hu_mus_True|8_108 (ssRNA)
RNA: GGGAGUUCUACAGUCCGACGAUCCCAGGCCAUCGACCUCUGACCACUUCACCCUCAACAAACUUCCUACUUGGCAUUUUCUAAAAUUAGUCUGGCCGCGCUCCGGCGGGAACUCCAGCCACUCCAGGGAGAAUAGUAGCAGCCCAACAGAGGAUUGAGCAUCA
B12: chr1:180971808:180971809:-_ENSG00000135823_ENST00000258301|hu_mus|FALSE|FALSE (ssRNA)
RNA: GGGAGUUCUACAGUCCGACGAUCUUUUCUUAUGCUCAAUUCAGUUGCAUCCAAGUUGAAUUUUCUAGGAUUUGCUUCAACUAUGCUGAUGGUUUCAUCGAGGUCCUCCAGAUCCCACUCUAUGCUGCGGAGAUUGUUCCUCAGCAACAGAGGAUUGAGCAUCA
B13: 5721493_5721695_819_3pUTR_ENSMUSG00000024937_ENSMUST00000075606|mouse|control|control (ssRNA)
RNA: GGGAGUUCUACAGUCCGACGAUCCUCCUCAUCACUCUCAGCAAAGUCAUCCAGGUUUCCCACGUCACUAGGCUUCACACUCAUGAGGCUGGCCAGACUCUGCAUGUCAUCAUCCGUGGCACGGCCUUCUCGCAGCAGCACCCCCAACAGAGGAUUGAGCAUCA
B14: chr13:55803104:55803105:+_ENSMUSG00000045767_ENSMUST00000057844|mus_hu|FALSE|FALSE (ssRNA)
RNA: GGGAGUUCUACAGUCCGACGAUCGCACAGCACCAGUAAGUAGAUGUGCUGGAGGGUAGAGGAAGAGGAAUGAAUGUACGAAAGGCAGGGGAGAAAGGGAAGGGUAUGUAUAACAAAAUAAGGAAGGAAAAUAAACUGAAAGGGCAACAGAGGAUUGAGCAUCA
B15: chr1:58468927:58468928:-_ENSMUSG00000026034_ENSMUST00000148330|mus_mus|mus_mus_mus_hu_False|18_48 (ssRNA)
RNA: GGGAGUUCUACAGUCCGACGAUCAAUUACUGAAAAAGAUGUUCAUUACCUUAGCUAUGUACUUAAUGAACCAAAUUACCCAAACAACAUAAAAUGUGCAAUAUAAAAAUGUUAAGAAAAUAACUUACUGUACAAAAUAACUUACAACAGAGGAUUGAGCAUCA
B16: chr10:112657927:112657928:+_ENSG00000150593_ENST00000280154|hu_mus|FALSE|FALSE (ssRNA)
RNA: GGGAGUUCUACAGUCCGACGAUCAAAAAAAAAAAAAAAAAAAAAAACAAUAACAAAAACAAAAGGAAAAGAAAACCUGUACUGACAACUCUUACAGUUGAGAUCUGUUCUUGGUAACACCUAAGACUGUAAGAGUUGCUGUGCCAACAGAGGAUUGAGCAUCA
B17: chr2:47387792:47387793:-_ENSG00000143933_ENST00000272298|hu_hu|motif|central (ssRNA)
RNA: GGGAGUUCUACAGUCCGACGAUCUUAGGACAAUGACAGUAAGAUAAGGGAAGAAAACAUGGAGGAAUGAAGUCCGGAUUACGGUACAUGCAUAUUUUUUUGACAGUAGGGAGAAACCUUUUACAGAUAAGUUACAAACAAAGACAACAGAGGAUUGAGCAUCA
B18: chr1:178664722:178664723:-_ENSMUSG00000057335_ENSMUST00000057037|mus_mus|motif|central (ssRNA)
RNA: GGGAGUUCUACAGUCCGACGAUCAGUCGUUGUUGCUGUCUUGCAGGGUCCUUACAAAUGUGUAAGACUGACAAAGGGUUACGGUGGACCUACAGGGAAACACAGAAGCAAUUCAAUGACUGGGAGUGCAACUAUCAACUACUCCAACAGAGGAUUGAGCAUCA
B19: chr2:49626764:49626765:+_ENSMUSG00000026764_ENSMUST00000028102|mus_hu|FALSE|FALSE (ssRNA)
RNA: GGGAGUUCUACAGUCCGACGAUCGCACACAUCUGUACACACAGAAACUCUACACAGCUCAAAAGACCUGAAACUGGUGUACUGCAGAUGGCUGGAGUAAGCAAGUAUAAAAAAAAAAUGGAAACUGUAGGGGGGGAAAAAUAACAACAGAGGAUUGAGCAUCA
B20: chr8:81717444:81717445:+_ENSMUSG00000071064_ENSMUST00000098614|mus_mus|FALSE|FALSE (ssRNA)
RNA: GGGAGUUCUACAGUCCGACGAUCUAAUGUACACAAACCUUGACAGUAUGAGCGUCUGAACAUAAUAUGAGGAGUUAAAAAAAAAGAAAGAAAGAAAGAAAGAAAGAAAGAGAGAGAGAAAGAAAAGAAAGGACAGGAGAGAGACAACAGAGGAUUGAGCAUCA
B21: chr19:8913615:8913616:-_ENSMUSG00000071658_ENSMUST00000096259|mus_hu|mus_mus_mus_hu_False|98_108 (ssRNA)
RNA: GGGAGUUCUACAGUCCGACGAUCAGGGGGGCACCAAACCCUGCCUCAAAUGGGUGCCCCACCCAGUAGGGAGUUGCAGCUGAAAGUAUCUGAUGCAGAAGCAGUGACUAUACGAAAGGAGGCCCCUGGGGAGGGCCAGGCCAGCAACAGAGGAUUGAGCAUCA
B22: chr17:57746147:57746148:+_ENSG00000141367_ENST00000269122|hu_hu|FALSE|FALSE (ssRNA)
RNA: GGGAGUUCUACAGUCCGACGAUCUUGCCCAGUCUUGCAAGCUGCCUGAAUAUAUUUAAAGUGCACAUCUGGGUCCUGGCUAAAGUUAACAAUGGAUCCCAGAAAAUAAAAGAGACCUUCAAAACUCUUGAAAGAUUCAAAAAGCAACAGAGGAUUGAGCAUCA
B23: chr19:8913615:8913616:-_ENSMUSG00000071658_ENSMUST00000096259|mus_hu|mus_mus_mus_hu_False|1_38 (ssRNA)
RNA: GGGAGUUCUACAGUCCGACGAUCAGGGUACCAAAACCUUCUGCCUGAAAUGGGUGCCCCACCCAGUAGGGAGUUGCAGCUGAAAGUAUCUGAUGCACUGACAGUUACUAUACGAAAGGAGGCCCCUGGGGAGGGCCCGAGAUCCAACAGAGGAUUGAGCAUCA
B24: chr4:148551591:148551592:-_ENSMUSG00000063077_ENSMUST00000060537|mus_hu|mus_mus_mus_hu_False|28_68 (ssRNA)
RNA: GGGAGUUCUACAGUCCGACGAUCACCUGACAAAAUUAAAUAUCCCUGUAAAUUAGACAAUAAGCAGCAGGUAACAAAGUCUUUGCUUUGGAAUAUGUGCCAGGAAAAAUCAUGUUUUUUUUAGAUCUCAAGAGACAGUUCACACAACAGAGGAUUGAGCAUCA
B25: chr10:33214929:33214930:-_ENSG00000150093_ENST00000302278|hu_hu|hu_hu_hu_mus_True|18_78 (ssRNA)
RNA: GGGAGUUCUACAGUCCGACGAUCAACAAGUUCAUUGAAAAACUCUCCUCUGUCAGUAAGACUGAGCACAUUUUUGUAGCUAAAUGGGCUGGUGCAGUUUUGUUCACUUGUACAAGGGUUCCUGAGCUUUGCUGGGGUUGUGCUCAACAGAGGAUUGAGCAUCA

Positions count from the first letter of the chain named. The full ranking holds about 24,000 sequences; the median of “enrichment r” is about 0.99, and the highest 2% start at about 3.7. The entries come from a sample that favours the highest values as a whole.

For this assay, the target named is T1, UNK ZnF1-3. As to the kind of experiment: nsRBNS (natural sequence RNA bind-n-seq); RBNS binding buffer (assumed for nsRBNS): 25 mM Tris pH 7.5, 150 mM KCl, 3 mM MgCl2, 0.01% Triton X-100, 500 ug/ml BSA, 20 U/ml SUPERase-In, 4 C; UNK is unkempt and MSI1 is Musashi-1; names of the RNAs are library labels; protein concentration not given here; high values mean tight binding.
For the molecule B1, the binding signal worked out at 6.76 enrichment R.

Turning to B2, the binding signal was 0.957 enrichment R.

With B3, the binding signal is 6.05 enrichment R.

Consider B4, for which the binding signal was 3.69 enrichment R.

B5 displayed a binding signal of 0.892 enrichment R.

B6 showed a binding signal of 3.65 enrichment R.

Turning to B7, the binding signal is 1.07 enrichment R.

For B8, the binding signal came to 0.604 enrichment R.

For B9, the binding signal amounted to 0.609 enrichment R.

The molecule B10 showed a binding signal of 0.776 enrichment R.

B11 gave a binding signal of 1.34 enrichment R.

For B12, the binding signal came out at 0.284 enrichment R.

B13: the binding signal is 0.928 enrichment R.

B14: the binding signal amounted to 5.32 enrichment R.

For the molecule B15, the binding signal was 0.974 enrichment R.

Take B16: the binding signal was found to be 8.87 enrichment R.

Turning to B17, the binding signal was determined as 1.89 enrichment R.

With B18, the binding signal amounted to 1.23 enrichment R.

Take B19: the binding signal worked out at 9.96 enrichment R.

Take B20: the binding signal was 4.04 enrichment R.

B21 showed a binding signal of 1.63 enrichment R.

B22 returned a binding signal of 2.24 enrichment R.

Consider B23, for which the binding signal came to 1.39 enrichment R.

In the case of B24, the binding signal was found to be 1.18 enrichment R.

B25: the binding signal stood at 1.36 enrichment R.
